The list is not random: actives were taken first. Their share in the collection is about 6.5%.
HCMV antiviral: blocks human cytomegalovirus replication | HFF cells, HCMV-luciferase reporter, 72 h; active compounds read low | activity change, negative = inhibition, % at 57.5 µM | hit rate 4.5% among 410,000; in the data active means activity change below about -60%; inconclusive means no clear call, values can overlap the other calls; inactive means above about -39%
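Two-dose cell screen: HFF monolayers treated with compounds and infected with luciferase-expressing HCMV at 1 PFU/cell, 72 h at 37C, then lysed for luciferase measurement.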
VACV Venus inh: inhibitors of vaccinia virus (Venus reporter) | Vaccinia virus Venus reporter expression, fluorescence | Potency, µM (series often up to 36.5 µM), actives largely listed as inhibitors | hit rate 0.46% among 330,000 | AID 720580; calls by dose curve; tested in A549 cells; further: nearly all actives have a fitted effect of over 30% in size
LASV entry inh: blocks Lassa virus binding to or entry into cells; Lassa virus pseudotype entry inhibition, cell reporter; Potency, µM (highest dose often 37.9 µM), actives largely listed as inhibitors; hit rate 1.2% among 300,000; AID 540256; calls by dose curve; tested in HEK293 cells; further: nearly all actives have a fitted effect of over 50% in size
FMDV antiviral: blocks foot and mouth disease virus; FMDV antiviral cell-based qHTS; Potency, µM (top dose mostly 57.9 µM), usual class: inhibitors; hit rate 1.2% among 410,000; calls by dose curve; tested in HEK293T cells; further: read-out not given here; nearly all actives have a fitted effect of over 45% in size
Vaccinia mCherry: vaccinia inhibition (mCherry reporter); Vaccinia virus mCherry reporter infection, fluorescence; Potency, µM (top dose mostly 36.5 µM), most hits filed as inhibitors; hit rate 0.63% among 310,000; calls by dose curve; tested in A549 cells; further: nearly all actives have a fitted effect of over 35% in size
Marburg entry inh: blocks Marburg virus binding to or entry into cells. Marburg virus pseudotyped entry inhibition, cell reporter. Potency, µM (top dose mostly 37.8 µM), hits mostly inhibitors. hit rate 1.8% among 300,000. AID 540276; calls by dose curve; tested in HEK293 cells
A number is an active result; 0 = inactive; ? = inconclusive; - = no result shown; ! = a repeat was not active; [ ] = remark or other dose.

SMILES | HCMV antiviral | VACV Venus inh | LASV entry inh | FMDV antiviral | Vaccinia mCherry | Marburg entry inh
Cc1ccc(NC(=O)Cn2c(=O)n(CCCC(=O)NCc3ccc4c(c3)OCO4)c(=O)c3ccccc32)cc1 | 0 | 0 | 0 | 0 | 0 | 0
O=S(=O)(c1ccccc1)N1[C@@H]2CC[C@@H](C2)[C@H]1c1nc2c(OCC3CCOCC3)cccc2[nH]1 | 0 | - | - | - | - | -
COc1ccc(C(=O)Nc2ccc3nc(N4CCC(C)CC4)cc(C)c3c2)cc1 | 0 | 0 | 0 | 32µM | 0 | ?
COc1cc(C)c(C2NC(=O)c3ccccc3N2)cc1C (stereo not drawn) | 0 | 0 | ? | 0 | ? | 0
CCNc1ccccc(C(=O)/C=C/c2ccc3c(c2)OCO3)c1=O | 0 | 0 | 0 | ? | - | 0
CCCOc1ccc(-c2nc(C#N)c(N3CCN(C)CC3)o2)cc1 | 0 | 0 | 0 | 0 | - | 0
CCOCCCNC(=O)c1cc2c(=O)[nH]c3ccccc3c2s1 | 0 | 0 | 0 | 0 | 0 | 0
COc1ccccc1NC(=S)NN=C(C)c1ccccn1 | -102 | ? | 0.28µM | 0 | ? | ?
C[C@H](CO)N1C[C@H](C)[C@H](CN(C)S(=O)(=O)c2cn(C)cn2)Oc2ccc(NC(=O)Nc3ccc(C(F)(F)F)cc3)cc2CC1=O | ? | 0 | - | 0 | 0 | -
C=CCN1C(=O)C(CC(=O)Nc2ccc(OCCC)cc2)N(CCCN2CCN(Cc3ccccc3)CC2)C1=S (stereo not drawn) | 0 | 11.2µM | ? | ? | ? | ?
COc1ccccc1-c1cc(C(=O)NCc2ccccc2)c2c(-c3ccc(C)cc3)[nH]nc2n1 | 0 | 0 | 0 | 0 | 0 | -
CCOc1ccc(C(=O)/C=C/c2ccc(OC)c(OC)c2)cc1 | 0 | 0 | ? | ? | 0 | ?
Cc1nn(C)c(C(=O)Nc2ccc(S(=O)(=O)NC34CC5CC(CC(C5)C3)C4)cc2)c1Br | - | ? | ? | 0 | 13µM | ?
CC(=O)Nc1ccc2c(c1)Cc1cc(N3C(=O)C=CC3=O)ccc1-2 | -65.9 | 0 | ? | 0 | 0 | ?
CCOc1ccc(NC(=O)c2cc(S(=O)(=O)N3CCCCC3)c[nH]2)cc1 | -65! | 0 | 0 | 0 | ? | -
O=C1NC[C@H](Cc2ccccc2)N(C[C@H]2CCCN2C[C@H](Cc2ccccc2)N2C[C@H](Cc3ccc(O)cc3)N(CCc3ccccc3)C(=O)C2=O)C1=O | -73 | 0 | - | 0 | 0 | -
C#CCOCCOCCOCCNc1nc(N2CCOCC2)nc(N2CCN(C(=O)CCCCCCCCCCNC(=O)[C@@H]([C@H](C)O)n3cc(C)nn3)CC2)n1 | 0 | 0 | - | 0 | 0 | -
Cc1ccc(OCC(=O)Nc2ccc3c(c2)nc(CCN2CCC(C)CC2)n3C)cc1 | -70 | 0 | ? | 0 | 0 | ?
CCc1c(C)sc2c1CCN(C(=O)Nc1cc(OC)c(OC)c(OC)c1)C2c1ccccc1 (stereo not drawn) | 0 | ? | 0 | 0 | 0 | -
CC(O)(c1ccccc1)c1nc(/C=C/c2ccccc2)cs1 (stereo not drawn) | 0 | 0 | - | 0 | 0 | -
Cc1ccc(-n2nc3c(=O)n(C(C)C(=O)NCc4ccc(OC(C)C)cc4)nc(C)c3c2C)cc1 (stereo not drawn) | -77.4 | 0[7.34 µM] | ? | 0 | 0[7.34 µM] | -
S=C1Nc2ccccc2CS1 | 0 | 0 | - | 0 | 0 | -
Cc1nnsc1C(=O)NC1CCCc2c1cnn2-c1ccc(C(C)(C)C)cc1 (stereo not drawn) | -76.4 | - | - | ? | - | -
CCOC(=O)/C(=C\C=C1/Sc2ccccc2N1CC)C(C)=O | -64 | 0 | 2.8µM | 0 | ? | ?
CC(OC(=O)c1ccc(S(C)(=O)=O)c([N+](=O)[O-])c1)C(=O)NC1C2CC3CC(C2)CC1C3 (stereo not drawn) | -97.1 | - | - | 31.6µM | - | -
SMILES | HCMV antiviral | VACV Venus inh | LASV entry inh | FMDV antiviral | Vaccinia mCherry | Marburg entry inh
Cc1ccc(NC(=O)Nc2nnc(N(CC(C)C)CC(C)C)s2)cc1Cl | 0 | 0 | 0 | 0 | 0 | ?
O=C(CN(C(=O)CNS(=O)(=O)c1ccc(F)cc1)c1ccc(F)cc1)NCc1ccco1 | ? | 0 | 0 | 0 | 0 | 0
CCOc1ccccc1C(=O)NCC(=O)Nc1ccc(-c2ccccc2)cc1 | 0 | 0 | ? | 0 | 0 | 0
Cc1ccc(Cn2nc(C)c(NC(=O)c3cc(-c4ccc5c(c4)OCO5)on3)c2C)cc1 | -60 | ? | 0 | 0 | ? | ?
C/C(=N\NC(=O)c1ccccc1F)c1ccc2c(c1)Nc1ccccc1S2 | -69.2 | ? | ? | ? | ? | ?
CC1=C(C(=O)Nc2ccc3[nH]ncc3c2)C(c2ccc(F)cc2)NC(=O)N1 (stereo not drawn) | - | - | 0 | - | - | -
Cc1ccc(CNC(=O)CN(c2cc(C)cc(C)c2)S(=O)(=O)c2c(C)noc2C)cc1 | 0 | 0 | 0 | 0 | 0 | 0
Cc1ccccc1Cn1cnc2c(cnn2C(C)(C)C)c1=O | 0 | 0 | ? | 0 | - | 0
O=C(N/C(=C/c1ccc(Cl)cc1)c1nc2ccccc2[nH]1)c1ccco1 | 0 | ? | 0 | 0 | 0 | ?
CCOC(=O)C1=C(COC(=O)c2cc(S(=O)(=O)N3CCOCC3)ccc2F)NC(=O)NC1C (stereo not drawn) | 0 | 0 | 0 | ? | 0 | ?
CCCC(=O)OCCNc1cc(Sc2nccn2C)c2nonc2c1[N+](=O)[O-] | 0 | 0 | ? | 35.5µM | 0 | ?
O=C(c1cc(-c2ccncc2)nc2ccccc12)N1CCN(c2ccc(N3CCOCC3)nn2)CC1 | 0 | 0 | 0 | 0 | 0 | 15µM
Cc1ccc(CSc2nnc(SCC(=O)N/N=C/c3ccc(C(=O)O)cc3)s2)cc1 | -66 | 0 | ? | 0 | ? | ?
CCC(=O)N1CCN(c2ccnc3cc(Cl)ccc23)CC1 | ? | 0 | 0 | 0 | 0 | 0
CCCSc1nsc(NC(=O)Nc2ccc(F)cc2F)n1 | -101 | - | - | 0 | - | -
CCOC(=O)C1(Cc2ccc(OC)cc2)CCN(C(=O)c2cc3ccccc3[nH]2)CC1 | 0 | 0 | 0 | 0 | 0 | ?
Cc1nc2c(-c3ccccc3)c(C)[nH]n2c(=O)c1Cc1ccccc1 | 0 | 0 | 0 | 0 | ? | ?
CCc1ccc(NC(=O)c2cc(S(=O)(=O)N3CCCC3)c[nH]2)cc1 | - | ? | - | 0 | 0 | -
Cc1ccc(S(=O)(=O)N(CC(=O)N/N=C/c2cccc(C)c2)c2cccc3cccnc23)cc1 | ? | 0 | ? | 0 | - | ?
CCOc1cc(/C=N/NC(=O)CNc2cccc(C)c2)ccc1OC(=O)c1ccccc1 | 0 | 0 | 16µM | 0 | - | 0
CCCS(=O)(=O)NCc1c(C)ncc2c1CCN(C(=O)c1cccc(C(F)(F)F)c1)C2 | - | 0 | - | 0 | 0 | -
Cc1cccc(N(CC(=O)N(C)Cc2ccccc2)S(=O)(=O)c2ccccc2)c1C | -63.5 | 0 | 0 | 0 | 0 | ?
O=C(Cn1c(-c2cccs2)cc2ccccc21)NCCCN1CCN(c2ccccc2F)CC1 | -68 | 0 | ? | 0 | 0 | -
COc1ccc(-c2csc(NC(=O)c3ccc(N4C(=O)CCC4=O)cc3)n2)cc1 | -67 | - | 0 | ? | - | 0
COc1ccccc1-c1cc(C(F)(F)F)nc(S(=O)(=O)CCCC(=O)Nc2cccnc2Cl)n1 | -90 | ? | ? | 14µM | ? | ?
FC(F)Oc1ccc(NC(=S)NNc2ccnc3cc(Cl)ccc23)cc1 | -87.8 | 0 | ? | ? | 0 | 11.2µM
COc1cc2cc(CN(CCCN3CCOCC3)C(=O)Nc3ccc(F)cc3)c(=O)[nH]c2cc1OC | 0 | 0 | - | 0 | 0 | -
Cc1cc(C)c(NC(=O)CSc2nc3ccccc3nc2N2CCCCC2)c(C)c1 | 0 | 0 | 0 | 0 | 0 | 0
Cc1ccccc1OCCn1cc(/C(N)=N/O)c2ccccc21 | 0 | ? | 0 | 28µM | ? | ?

From PubChem
